± gives the standard deviation.
Tested on: OVCAR-3-derived ovarian cancer stem-like cells (spheroids)
Test: cell growth relative to untreated control; higher = more growth (less inhibition)
Conditions: 2.29 µM; 96 h
Procedure, shortened: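 After trypsin dissociation, OVCAR-3 spheroid-derived stem-like cells were placed in ultra-low attachment 96-well plates at 50,000 cells/mL in stem cell medium and preincubated for 24 h. Treatment at 2.29 uM followed for 96 h at 37°C, 5% CO2, with 4 replicate wells per compound. A 4 h TOX8 resazurin fluorescence read (ex 560/em 590 nm) gave viability, from which percent growth relative to untreated wells was derived after blank subtraction and Grubbs outlier removal.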

Structure (SMILES) | cell growth [%]
CN(C)CCCN1c2ccc3ccccc3c2Sc2cccc(Cl)c21 | 104 ± 19
COc1cc(/C=C(\OC(C)=O)c2ccc3c(c2)OCO3)cc(OC)c1OC | 162 ± 58
O=C(O)c1ccc(Nc2c3ccccc3nc3ccccc23)cc1 | 98 ± 12
O=S1(=O)CCN(c2ccccc2CC(c2c[nH]c3ccccc23)c2c[nH]c3ccccc23)CC1 | 104 ± 24
Cc1cn(C2CC(O)C(CO)O2)c(=O)[nH]c1=O (stereo not given) | 92.3 ± 10
CCN(CC)CC(C)(C)C(=O)/C=C/c1ccc(C)cc1 | 80.7 ± 22
N#CCCN(c1ccc(C=O)cc1)S(=O)(=O)c1ccccc1 | 116 ± 22
Nc1ccn([C@@H]2O[C@H](CO)[C@@H](O)[C@@H]2O)c(=O)n1 | 76.6 ± 11
CCOC(=O)/C(=C/c1ccc(N(C)C)cc1)N(CC)CC | 85 ± 9.3
O=C(CCc1ccccc1)On1nnc2ccccc2c1=O | 79 ± 18
CC(=O)NCCCCCCNC(C)=O | 119 ± 7.8
O=C(CC(=O)c1ccccc1)CC(O)(c1ccccc1)c1ccccc1 | 124 ± 18
O=C1Nc2c(Cl)cc(Cl)cc2C1=O | 22.4 ± 13
O=C(CC1(O)C(=O)Nc2c(Cl)cc(Cl)cc21)c1ccc([N+](=O)[O-])cc1 (stereo not given) | 101 ± 29
CCCCCCCC/C=C\CCCCCCCC(=O)O | 124 ± 36
COC(=O)c1ccccc1OCc1cc(=O)oc2ccc(C)cc12 | 115 ± 20
Fc1cccc(Cl)c1C1SCc2nc3ccccc3n21 (stereo not given) | 22.8 ± 9.7
CC(=O)OC[C@H]1O[C@@H](NC(=O)N(CCCl)N=O)[C@H](OC(C)=O)[C@@H](OC(C)=O)[C@@H]1OC(C)=O | 115 ± 15
CC1=NN(C(=O)c2ccncc2)C(=O)C1N=Nc1ccc(F)cc1 (stereo not given) | 146 ± 33
COC(=O)NC1C(C)OC(OC2C/C=C(/C)C3C=CC4C(OC5CC(OC6CCC(OC7CC(O)C(OC8CCC(O)C(C)O8)C(C)O7)C(C)O6)C(OC(C)=O)C(C)O5)C(C)CC(C)C4C3(C)/C(O)=C3/C(=O)OC4(CC(C=O)=CC(O)C4/C=C\2C)C3=O)CC1(C)[N+](=O)[O-] (stereo not given) | 61.9 ± 10

Structure (SMILES) | cell growth [%]
Nc1nc(SCc2ccccc2Cl)c2ncn(C3OC(CO)C(O)C3O)c2n1 (stereo not given) | 177 ± 61
O=C1Nc2ccc(Br)cc2/C1=C\C(=O)c1ccccc1 | 96.9 ± 11
CC(=O)O[C@]1(C(C)=O)CC[C@H]2[C@@H]3C[C@H](C)C4=CC(=O)C=C[C@]4(C)[C@@]3(F)[C@@H](O)C[C@@]21C | 130 ± 81
OC(CBr)C(O)C(O)C(O)CBr (stereo not given) | 11.6 ± 4
COCC(=O)OC1CCn2c1nc1c2C(=O)C(C)=C(NC(C)=O)C1=O (stereo not given) | 76.1 ± 12
Nc1ncnc2c([C@@H]3O[C@H](CO)[C@@H](O)[C@H]3O)c[nH]c12 | 127 ± 35
COc1ccc2c(c1)C=C([N+](=O)[O-])C(C1OC(C)(C)OC1C1COC(C)(C)O1)O2 (stereo not given) | 84.6 ± 23
O=c1ccc2ccc(CBr)cc2o1 | 84.2 ± 21
C(=N\NC1=NCCN1)/c1c2ccccc2c(/C=N/NC2=NCCN2)c2ccccc12 | 21.4 ± 5.8
CCCCCCCCCCCCCCCC[N+](C)(C)CCl | 104 ± 17
CC(=O)OCc1cc(=O)n(C)c2c3c4c(cc12)c(C)cc(=O)n4CO3 | 95.1 ± 21
COc1ccc(C2=Nc3ccccc3SC(C)C2)cc1 (stereo not given) | 91.1 ± 17
CC(C)(C)c1ccc(O)c(CN(Cc2cc(C(C)(C)C)ccc2O)C2CCCCC2)c1 | 145 ± 56
CC[C@@]1(O)C[C@H](O[C@H]2C[C@H](N(C)C)[C@H](O[C@H]3C[C@H](O)[C@H](O[C@H]4CCC(=O)[C@H](C)O4)[C@H](C)O3)[C@H](C)O2)c2c(cc3c(c2O)C(=O)c2c(O)cccc2C3=O)[C@@H]1C(=O)OC | 48.2 ± 42
CC(=O)Oc1ccc(C(c2ccc(OC(C)=O)cc2)c2ccccn2)cc1 | 20.8 ± 5.2
O=[N+]([O-])c1ccccc1S(=O)(=O)c1ccccc1[N+](=O)[O-] | 77.1 ± 18
NC(=S)N/N=C/c1ccc(OC(=O)COc2ccccc2Cl)cn1 | 90.5 ± 27
NC(=Nc1nc(-c2ccccn2)cc2ccccc12)c1ccccn1 | 9.1 ± 2.3
CCCCCCCCCCCCCCCCCCOCC(COP(=O)([O-])OCC[N+](C)(C)C)OC (stereo not given) | 93 ± 25
CCCC[S+]([O-])CC(CO)NC(=O)/C=C\c1c(C)[nH]c(=O)[nH]c1=O (stereo not given) | 105 ± 28
